This is a sample that favours compounds with a hit; in the whole collection about 5.1% have one here.
NR3A LBD binder: binders of NR3A ligand-binding domain, primary screen, biophysical, differential scanning fluorimetry, uHTS. 2.5% of 340,000 active. Tm shift relative to glycine control, % at 25 µM. AID 1259313, 2017. NR3A LBD differential scanning fluorimetry, Tm shift; 0% = protein alone, 100% = glycine-bound protein. Glutamate receptor ionotropic, NMDA 3A (GRIN3A) ligand-binding domain;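 active means melting temperature shift of at least 10% of the positive control shift, at one fixed dose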
CRFBP-R2 block: antagonists of CRF-BP/CRF-R2 complex, primary screen, cell-based, HEK293, calcium dye fluorescence, uHTS. 0.59% of 350,000 active. CRF-induced calcium fluorescence. inhibition, % at 11.8 µM. AID 588475, 2011;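 active means inhibition of the ligand-induced calcium signal above about 50% at the single tested concentration, limit read from the data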
MPTP block: mitochondrial permeability transition pore inhibitors, primary screen, biochemical, isolated mouse mitochondria, absorbance | inhibition, % at 10 µM | 1.4% of 360,000 active | Ca2+ swelling absorbance, 30 min;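 active means inhibition of 50% or more, scaled per plate between neutral and stimulator controls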;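 further: 0% = DMSO wells given calcium and 100% = 1 mM EGTA wells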
TMEM16A act: TMEM16A chloride channel activators or potentiators, primary screen, cell-based, HTS. B-score at 10 µM. HEK293 TMEM16A/YFP-H148Q/I152L, iodide quench fluorescence; stronger effect = lower value. Anoctamin-1 (Mus musculus), Q8BHY3. 0.3% of 340,000 active;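 active means fluorescence-ratio B-score plate-corrected deviation score at least 3 library SD below zero, with starting fluorescence score within 5 deviations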;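 further: channel opened by trigger with iodide after compound preincubation; score built on the fluorescence ratio of max minus min over baseline; more negative score means more quench and so TMEM16A activation or potentiation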
ANO1 block: TMEM16A chloride channel inhibitors, primary screen, cell-based, HTS. normalized B-score (activity score, 25-100; higher = stronger inhibition) at 10 µM. HEK293 TMEM16A/YFP iodide influx fluorescence, ionomycin. Anoctamin-1 (Mus musculus), Q8BHY3. 1.2% of 310,000 active. AID 588511, 2011;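 active means ratio plate-corrected score three or more library SD toward inhibition, starting fluorescence score within five deviations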;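 further: score derived from kinetic fluorescence span divided by baseline fluorescence per well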
CRFBP-R2 agonist: agonists of CRF-BP/CRF-R2 complex, primary screen, cell-based, HEK293, calcium dye fluorescence, uHTS; CRF-binding protein / CRF receptor 2 complex (human); calcium dye fluorescence (FLIPR); percent of saturating CRF peptide response; activation, % at 13.2 µM; 0.46% of 350,000 active;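 active means activation of at least 50%, plus an integration ratio under a set limit after plate pattern correction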;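 further: plate controls were neutral control wells without compound for no effect and CRF at EC100 for full effect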
TMEM16A reconf: TMEM16A chloride channel inhibitors, confirmation, cell-based, re-confirmation; shares compounds with ANO1 block; HEK293 TMEM16A/YFP-H148Q, iodide quench fluorescence; ionomycin added to raise cell calcium; inhibition, % at 10 µM; 39% of 2,300 active;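 active means mean duplicate percent inhibition, scaled so buffer wells are 0 and the reference blocker 100, over three buffer SD above buffer mean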
TMEM16A Ca cntr: calcium mobilization in TMEM16A/YFP HEK293 cells, confirmation, counter-screen for TMEM16A inhibitor project; shares compounds with ANO1 block; Fluo4 calcium mobilization; calcium response (% of ionomycin), % at 10 µM; 2% of 2,300 active; AID 652231, 2013;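 active means duplicate-averaged calcium signal over 20% of the ionomycin maximum, relative to buffer baseline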;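 further: each well's signal is peak minus trough fluorescence divided by its pre-addition baseline; 0% = buffer wells and 100% = ionomycin wells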
Parental YFP cnt: iodide YFP quench changes in parental YFP-HEK293, counter-screen for TMEM16A inhibitor project, cell-based. YFP ratio F(max-min)/F0 at 10 µM. ionomycin. 2,300 tested, under 10 active. shares compounds with ANO1 block;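 active means yellow fluorescent protein signal ratio exceeding the buffer control mean by over 5 SD of those controls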;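 further: ratio is mean of duplicate wells from kinetic YFP trace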
ClC-1 rat inh: ClC-1 chloride channel inhibition, selectivity assay for TMEM16A inhibitor project, cell-based, voltage-dependent ClC-1. CHO ClC-1-YFP, iodide influx fluorescence quench; iodide control reads 0, buffer control 100. 2,300 tested, under 10 active. ratio percent, % at 10 µM. shares compounds with ANO1 block;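 active means duplicate-mean ratio percent above the mean of iodide-only control wells, which defines zero, plus 5 of their SD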;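 further: higher percent means stronger block of ClC-1 iodide influx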
Target sequence (P35524 whole entry, looked up): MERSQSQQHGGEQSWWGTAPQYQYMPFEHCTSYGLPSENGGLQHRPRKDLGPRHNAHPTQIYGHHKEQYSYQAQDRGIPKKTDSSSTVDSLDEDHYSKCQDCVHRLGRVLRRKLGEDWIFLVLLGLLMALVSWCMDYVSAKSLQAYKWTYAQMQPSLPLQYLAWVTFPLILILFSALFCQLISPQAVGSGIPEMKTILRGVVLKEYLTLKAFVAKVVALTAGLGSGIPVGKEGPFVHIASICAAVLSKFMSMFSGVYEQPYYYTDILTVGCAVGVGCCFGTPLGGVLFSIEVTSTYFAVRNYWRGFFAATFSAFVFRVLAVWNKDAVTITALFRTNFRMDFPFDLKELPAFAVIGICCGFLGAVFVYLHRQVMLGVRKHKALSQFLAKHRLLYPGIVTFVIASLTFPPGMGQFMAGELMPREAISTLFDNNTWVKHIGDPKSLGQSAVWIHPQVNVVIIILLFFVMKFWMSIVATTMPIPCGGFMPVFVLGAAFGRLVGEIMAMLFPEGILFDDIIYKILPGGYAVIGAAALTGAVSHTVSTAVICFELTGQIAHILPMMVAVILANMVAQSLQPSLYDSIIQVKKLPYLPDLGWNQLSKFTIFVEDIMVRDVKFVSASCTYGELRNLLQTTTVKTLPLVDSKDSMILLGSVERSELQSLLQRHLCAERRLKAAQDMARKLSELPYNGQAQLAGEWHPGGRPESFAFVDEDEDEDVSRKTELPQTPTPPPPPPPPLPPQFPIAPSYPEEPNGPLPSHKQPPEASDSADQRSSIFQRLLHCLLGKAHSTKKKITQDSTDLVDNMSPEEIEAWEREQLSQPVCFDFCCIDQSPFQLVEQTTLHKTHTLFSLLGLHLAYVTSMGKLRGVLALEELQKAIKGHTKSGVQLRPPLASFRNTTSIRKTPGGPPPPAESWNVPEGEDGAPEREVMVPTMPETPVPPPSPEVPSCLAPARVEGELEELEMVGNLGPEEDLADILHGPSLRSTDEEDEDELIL
Starred values were filed as active, the others as inactive.

Cc1c(C(=O)OC/C(O)=C(\C#N)c2nc3ccccc3[nH]2)oc2ccc(Br)cc12 was read as NR3A LBD binder -4.6, CRFBP-R2 block 4.8, MPTP block 9.3, TMEM16A act inactive, ANO1 block inactive and CRFBP-R2 agonist 0.9.
`CC(C)n1ncc2c(C(=O)N3CCN(S(=O)(=O)c4cccc(F)c4)CC3)cc(C3CC3)nc21` gave CRFBP-R2 block -6.5, MPTP block 1.4 and CRFBP-R2 agonist -0.5.
Screening CCN(CC)S(=O)(=O)c1cccc(C(=O)Nc2nc3cc4c(cc3s2)OCCO4)c1 returned NR3A LBD binder -2.3, CRFBP-R2 block -22.6, MPTP block 2.3, TMEM16A act inactive, ANO1 block 100*, CRFBP-R2 agonist 3.7, TMEM16A reconf 20.0%*, TMEM16A Ca cntr inactive, Parental YFP cnt -0.501 and ClC-1 rat inh -5.0.
Screening COc1ccc(/C=N/Nc2cc(C)nc(-n3nc(C)cc3C)n2)cc1 returned NR3A LBD binder -12.7, CRFBP-R2 block -56.0, MPTP block 11.8, TMEM16A act inactive, ANO1 block inactive and CRFBP-R2 agonist 0.4.
For COc1cccc(C2CC(c3cccs3)Nc3ncnn32)c1 (configuration not stated) the results were NR3A LBD binder -0.7, CRFBP-R2 block -25.1, MPTP block -2.4, TMEM16A act inactive, ANO1 block 25*, CRFBP-R2 agonist 2.7, TMEM16A reconf inactive, TMEM16A Ca cntr inactive, Parental YFP cnt -0.902 and ClC-1 rat inh -6.0.
`Cc1nc(C)n(CC(C)C(=O)N2CCN(S(=O)(=O)c3ccccc3)CC2)n1` (configuration not stated) gave NR3A LBD binder -5.2, CRFBP-R2 block 3.1, MPTP block -0.1, TMEM16A act inactive, ANO1 block 25*, CRFBP-R2 agonist -0.3, TMEM16A reconf inactive, TMEM16A Ca cntr inactive, Parental YFP cnt -0.96 and ClC-1 rat inh -3.0.
For CCCCN1CC(COCc2ccccc2)Oc2cccc(Oc3cc(C)c(C)c(C)c3)c2S1(=O)=O (configuration not stated) the results were NR3A LBD binder -2.6, CRFBP-R2 block 2.8, MPTP block -2.6 and CRFBP-R2 agonist 15.7.
`CCOC(=O)[C@H]1[C@H]2COc3ccc(Cl)cc3[C@@H]2N2C(=O)CN(Cc3ccco3)C(=O)[C@@]12C` gave NR3A LBD binder 0.3, CRFBP-R2 block 1.4, MPTP block 0.5, TMEM16A act inactive and CRFBP-R2 agonist -0.6.
Screening O=C(NC1=NCCS1)c1ccc(Cl)c(S(=O)(=O)N2CCCC2)c1 returned NR3A LBD binder -1.8, CRFBP-R2 block -54.7, MPTP block -0.7, TMEM16A act inactive, ANO1 block 25*, CRFBP-R2 agonist 11.1, TMEM16A reconf inactive, TMEM16A Ca cntr inactive, Parental YFP cnt -0.977 and ClC-1 rat inh -6.0.
Screening O=C(CCc1ccc(O)cc1)c1c(O)cc(O)cc1O returned NR3A LBD binder 21.3*, CRFBP-R2 block 8.7, MPTP block 2.5, TMEM16A act inactive, ANO1 block 25*, CRFBP-R2 agonist 9.3, TMEM16A reconf 18.0%*, TMEM16A Ca cntr inactive, Parental YFP cnt -1.01 and ClC-1 rat inh -17.0.
`Cc1ccc(NC2CCCCC2NS(=O)(=O)c2ccc(Cl)cc2)cc1` (configuration not stated) gave NR3A LBD binder -5.3, CRFBP-R2 block -37.4, MPTP block 15.7, TMEM16A act inactive, ANO1 block inactive and CRFBP-R2 agonist 0.1.
`C#CCNC(=O)C1=C[C@@H](c2ccc(Br)cc2)[C@H](CCCO)[C@@H](OCC)O1` gave NR3A LBD binder 0.0, CRFBP-R2 block -0.9, MPTP block 0.9, TMEM16A act inactive, ANO1 block inactive and CRFBP-R2 agonist 0.2.
`O=C(Nc1cccc(C(F)(F)F)c1)c1ccc(Cn2cc(Br)cn2)o1` gave NR3A LBD binder -0.7, CRFBP-R2 block -38.4, MPTP block 23.1, TMEM16A act inactive, ANO1 block 100*, CRFBP-R2 agonist 0.9, TMEM16A reconf 49.0%*, TMEM16A Ca cntr inactive, Parental YFP cnt -1.08 and ClC-1 rat inh -12.0.
`CCOC(=O)/C(C(N)=NCC(C)C)=C(/O)c1ccccc1` gave NR3A LBD binder 0.6, CRFBP-R2 block 10.7, MPTP block -1.5, TMEM16A act inactive, ANO1 block inactive and CRFBP-R2 agonist 2.6.
For COc1ccc(OC)c(C2CC(=O)C(C)C(c3cc(OC)ccc3OC)N2)c1 (configuration not stated) the results were NR3A LBD binder -1.3, CRFBP-R2 block 6.6, MPTP block -1.4, TMEM16A act inactive, ANO1 block inactive and CRFBP-R2 agonist -0.5.
Brc1cccc(OCCCN2CCCCCC2)c1 was read as NR3A LBD binder -17.1, CRFBP-R2 block 1.9, MPTP block 0.9, TMEM16A act inactive, ANO1 block inactive and CRFBP-R2 agonist 0.8.
`COc1cc(C(O)c2nc(/C=C/c3ccc(C(F)(F)F)cc3)cs2)ccc1F` (configuration not stated) gave MPTP block 1.8.
Screening CCOC(=O)c1ccc(NC(=O)c2cc(S(=O)(=O)N3CCOCC3)ccc2O)cc1 returned NR3A LBD binder -0.3, CRFBP-R2 block 4.2, MPTP block 3.8, TMEM16A act inactive, ANO1 block 25*, CRFBP-R2 agonist 0.0, TMEM16A reconf 37.0%*, TMEM16A Ca cntr inactive, Parental YFP cnt -0.865 and ClC-1 rat inh -16.5.

Screening data from PubChem BioAssay.
